The list is not random: actives were taken first. Their share in the collection is about 2.8%.
Wnt act: Wnt/beta-catenin pathway activators, primary screen, cell-based, plate reader, single point. Wnt/beta-catenin reporter cell assay, activator. 300,000 tested, 1.2% active. activation, % at 9.35 µM; in the data active means activation above about 30%, passing the limit was not always enough; inconclusive means no clear call, values can overlap the other calls
MITF act: activators of MITF-driven TRPM1 promoter reporter, primary screen, cell-based, SK-MEL-5, luciferase, single point; activation, % at 12.5 µM; AID 588334, 2011; 300,000 tested, 0.75% active; SK-MEL-5 TRPM1-promoter luciferase, 24 h; % of positive control, neutral wells = 0;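 active means mean activation of at least 80% with every replicate also reaching 80%; inconclusive means mean reaches 80% but some replicate falls short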
esBAF inh: Bmi1 luciferase reporter increase in mESCs, primary screen, esBAF inhibitor project, mouse ES cells, Bmi1 luciferase knock-in, single point | 350,000 tested, 2% active | 24 h; 100% = twice the neutral-well signal | reporter increase, % at 12.5 µM; in the data active means activation above about 40%; inconclusive means no clear call, values can overlap the other calls;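 further: a rise in the Bmi1 reporter signal indicates esBAF inhibition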
GAA850 FXN act: FXN promoter activators, primary screen, cell-based, luciferase luminescence, HEK293 lucGAA850. 360,000 tested, 0.56% active. activation, % at 6 µM. HEK293 lucGAA850 FXN promoter luciferase reporter, 24 h; percent of 10 µM SAHA response;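 active means activation above the average of all compounds screened plus 3 SD, cutoff fixed separately per campaign, cut at about 7.5% in these data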
Numbers stand for hits; – = inactive; ? = inconclusive; · = no result given.

SMILES	Wnt act	MITF act	esBAF inh	GAA850 FXN act
O=C(N/N=C\C=C\c1ccco1)c1cc(-c2ccc3ccccc3c2)n[nH]1	57	–	·	–
CC1CCCN(C(=O)CSc2nnc(-c3cccs3)o2)C1 (configuration not stated)	–	89.1	–	–
CCOc1cccc(/C=C/c2ccc3cccc(O)c3n2)c1O	47.9	–	86.8	–
Cn1nc([N+](=O)[O-])nc1S(C)(=O)=O	–	–	–	18
CC(C)(C)C(=O)Nc1nc(-c2ccccc2)ns1	·	·	49	–
O=C(Nc1ncc(Cc2ccccc2)s1)C1COc2ccccc2O1 (configuration not stated)	·	?	52.9	–
c1ccc2c(c1)oc1c(NCC3CCCO3)ncnc12 (configuration not stated)	53.9	–	–	–
O=C(C[C@@H]1CC[C@H]2[C@@H](COC[C@H](O)CN2CC2CCOCC2)O1)NCC1CC1	·	·	–	·
CC(C)C[C@@]12C(=O)N(c3cccc(Cl)c3)C(=O)N1[C@H](c1ccc(Cl)cc1)[C@@H]1C(=O)N(C3CCCCC3)C(=O)[C@@H]12	–	–	–	–
COCc1nnc(NC(=O)c2sc3ccccc3c2Cl)s1	?	·	50.8	–
COc1ccc(C(=O)/C=C/c2ccccc2C(F)(F)F)cc1	34	–	–	–
CNC[C@H]1Oc2c(NC(=O)C3CCCCC3)cccc2C(=O)N([C@@H](C)CO)C[C@H]1C	·	·	–	·
Cc1cccc(/C=C(\c2nc3ccccc3[nH]2)S(=O)(=O)c2ccccc2)c1	40.5	–	–	–
Nc1[nH]c(N=NC(=O)c2ccccc2O)c2ccccc12	71	–	·	–
C/C(=N\Nc1nccnc1Cl)c1ccc(F)cc1	–	–	·	–
C[C@H]1CN([C@@H](C)CO)C(=O)c2cc(NC(=O)Cn3cnnn3)ccc2O[C@@H]1CN(C)Cc1ccc(Cl)c(Cl)c1	·	·	–	·
CC(=O)Nc1nc(COc2ccc3ccccc3c2)cs1	55	–	–	–
CCCNC(=O)N1C[C@H]2[C@@H](c3ccccc31)[C@H](CO)N2Cc1ccc(OC)cc1	·	·	–	·
Fc1cccc(Cl)c1/C=N/Nc1ccccn1	–	–	56	–
Brc1ccc(/C=N/Nc2ccccc2)cc1	–	84	·	–
CCCCCCOc1ccc(/C(N)=N/O)cc1	·	–	75	–
COc1ccc(-n2nc(C(=O)NCC(=O)N3CCN(c4ccccc4F)CC3)c3ccccc3c2=O)cc1OC	–	–	–	–
Cc1ccc(S(=O)(=O)N[C@H]2CC[C@@H](CCn3cc(C4CC4)nn3)O[C@H]2CO)cc1	·	·	–	·
CCOc1cccc(/C=C/c2ccc3cccc(O)c3n2)c1OC	39.9	–	–	–
C[C@@H]1CCCCO[C@@H](CN(C)C(=O)Nc2ccc(F)cc2)[C@H](C)CN([C@H](C)CO)C(=O)c2cc(NC(=O)CCC(F)(F)F)ccc2O1	·	·	–	·
SMILES	Wnt act	MITF act	esBAF inh	GAA850 FXN act
C=CCSc1n[nH]c(-c2ccc(OCCCC)cc2)n1	–	–	47.5	–
O=C(COC(=O)c1cc(=O)[nH]c2ccccc12)NCc1ccc(F)cc1	–	–	–	–
CS(=O)(=O)N1N=C(c2ccc(Br)cc2)CC1c1ccc2c(c1)OCO2 (configuration not stated)	·	?	53.9	11.7
O=C1/C(=C/c2ccc(O)c(O)c2)SC(=S)N1Nc1ccccc1	·	–	·	7.8
C[C@@H]1CN([C@@H](C)CO)C(=O)Cc2cc(NC(=O)c3ccncc3)ccc2O[C@H]1CN(C)CC1CCCCC1	·	·	–	·
CN1C(=O)c2cc(NC(=O)c3cscn3)ccc2OC[C@H]2O[C@H](CC(=O)NCC3CC3)CC[C@H]21	·	·	–	·
O=C(O)c1ccc(-c2noc(-c3cccc(Cl)c3)n2)cc1	–	87	63	–
O=C(Nc1cccc(-c2csc(Nc3cccc(C(F)(F)F)c3)n2)c1)c1ccccc1	–	–	–	–
Cc1cccc(-n2ncc3c(Nc4ccc(F)cc4)ncnc32)c1	–	–	71.1	–
Cc1onc(-c2c(Cl)cccc2Cl)c1NC(=O)N(C)N	–	–	–	–
O=[N+]([O-])c1cccc(-c2csc(Nc3ccccc3)n2)c1	–	–	52.4	–
COc1ccc(CN2[C@@H]3CN(C(=O)C4CC4)c4ccccc4[C@@H]3[C@@H]2CO)cc1	·	·	–	·
O=C(CN1C(=O)NC2(CCCCCC2)C1=O)c1ccc(Cl)cc1	–	–	51.6	–
C[C@@H]1CN([C@H](C)CO)C(=O)c2cc(NS(C)(=O)=O)ccc2O[C@@H]1CN(C)Cc1ccc(C(=O)Nc2ccccc2N)cc1	·	·	–	·
O=S(=O)(/N=C(/Nc1nc2ccccc2s1)c1ccccc1)c1ccccc1	50.1	–	65.6	–
CC1CCCN(C(=O)CSc2nnc(-c3ccc(O)cc3)o2)C1 (configuration not stated)	–	–	–	–
COc1ccc(CN(C)C[C@@H]2Oc3ccc(NS(=O)(=O)c4ccc(C)cc4)cc3C(=O)N([C@@H](C)CO)C[C@H]2C)cc1	·	·	–	·
CC(C)C#Cc1ccc2c(c1)O[C@@H](CN(C)C(=O)c1ccncc1)[C@H](C)CN([C@H](C)CO)S2(=O)=O	·	·	–	·
O=C(Nc1cccc(Cl)c1)N[C@H]1CC[C@H](CCNC(=O)C2CCCCC2)O[C@@H]1CO	·	·	–	·
O=C(c1ccc(Br)cc1)c1coc2ccc(O)cc12	40	?	·	–
NC(=O)c1ccsc1NC(=O)COC(=O)c1c(F)cccc1Cl	–	–	112.4	–
CC(C)(C)C(=O)NNC(=O)CCCOc1ccc(Cl)cc1Cl	·	–	–	–
CCN(CC)C(=O)c1ccc(COc2ccccc2Br)o1	·	–	73.1	–
Cc1ccc2c(c1)NC(=O)c1cccnc1N2	–	–	63.3	–
C[C@@H]1CN([C@H](C)CO)S(=O)(=O)c2ccc(C#CC(C)(C)O)cc2O[C@H]1CN(C)C	·	·	–	·
SMILES	Wnt act	MITF act	esBAF inh	GAA850 FXN act
CCOc1ccccc1C(=O)N[C@H](C(=O)Nc1nc2c(s1)CCCC2)C(C)C	–	–	·	–
CC(=O)c1ccc(Nc2nc(-c3cccnc3)cs2)cc1	–	·	51.5	–
O=C(c1coc2ccc(O)cc12)C1CC1	·	–	–	–
CC(=O)Nc1ccc(S(=O)(=O)Nc2nc3ccccc3nc2Sc2nncn2C)cc1	–	–	44	–
O=C(c1cnc(Cc2c[nH]c3ccccc23)c(I)c1)N1CCCCC1	–	·	49.5	–
CSc1nc2sc3c(c2c(=O)n1C)CCCC3	·	–	44.7	–
Cc1ccc(S(=O)(=O)Nc2ccc3c(c2)CC(=O)N([C@H](C)CO)C[C@@H](C)[C@H](CN(C)C(=O)Nc2ccc(C(F)(F)F)cc2)O3)cc1	·	·	–	·
O=S(=O)(N[C@H]1CC[C@@H](CCn2cc(C3(O)CCCC3)nn2)O[C@H]1CO)c1ccc(Cl)cc1	·	·	–	·
COc1ccc(-c2coc3cc(OC)cc(O)c3c2=O)cc1	·	96	·	–
